Measured values as given in PubChem BioAssay.

Assay: binders of probe aFGF2 on microarray, primary screen, stem cell growth factor project, biochemical, small-molecule microarray, fluorescence 635/667 (AID 1067);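 also: measures binding of biotinylated aFGF2 protein to printed compounds on slides; z-score merges feature fluorescence and signal-to-noise across triplicate slides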
Conditions: higher = more signal

| Compound | composite z-score |
| --- | --- |
| COC(=O)[C@@]1(Cc2ccc(OC)cc2)[C@H]2c3cc(C(=O)N(C)C)n(Cc4cc(C)n(C)n4)c3C[C@H]2CN1C(=O)c1ccccc1 | 0.468 |
| O=C(NCc1ccccc1)[C@]1(Cc2ccccc2)N=C(c2ccc(OCCCO)cc2)O[C@@H]1c1ccccc1 | -0.0499 |
| [N-]=[N+]=NCc1ccccc1[C@H]1OC(c2ccc(OCCCO)cc2)=N[C@@]1(Cc1ccccc1N=[N+]=[N-])C(=O)N1CCCCC1 | 0.141 |
| COCCOC(=O)N1C(=O)[C@@]2(c3ccccc31)[C@H](c1ccc(OCCO)cc1)N1[C@H](c3ccccc3)[C@H](c3ccccc3)OC(=O)[C@H]1[C@@H]2C(=O)NC[C@H](O)c1ccccc1 | 0.0276 |
| COc1ccc(C(=O)Nc2ccc3c(c2)[C@]2(O[C@@H](CCO)[C@H]([Si](C)(C)c4ccc(OC)cc4)[C@H]2C)C(=O)N3Cc2ccccc2)cc1 | -0.155 |
| CN(C)C(=O)[C@]1(Cc2ccccc2N=[N+]=[N-])N=C(c2ccc(OCCCO)cc2)O[C@@H]1c1ccccc1CN=[N+]=[N-] | 0.122 |
| COCCOC(=O)N1C(=O)[C@@]2(c3cc(C#Cc4ccc(OC)cc4)ccc31)[C@H](C(=O)N1CCc3cc(OC)c(OC)cc3C1)[C@H]1C(=O)O[C@H](c3ccccc3)[C@H](c3ccccc3)N1[C@@H]2c1ccc(O)cc1 | -0.129 |
| COc1ccc(C#Cc2ccc3c(c2)[C@]2(C(=O)N3)[C@H](C(N)=O)[C@H]3C(=O)O[C@H](c4ccccc4)[C@H](c4ccccc4)N3[C@@H]2c2ccc(O)cc2)cc1 | -0.0183 |
| COc1ccc([Si](C)(C)[C@@H]2[C@@H](CCO)O[C@]3(C(=O)N(Cc4ccccc4)c4ccc(N5C(=O)COc6ccccc65)cc43)[C@H]2C)cc1 | -0.0973 |
| CC(C)(C)OC(=O)CC[C@@]1(C(=O)N2CCCCC2)N=C(c2ccc(OCCCO)cc2)O[C@@H]1c1ccccc1CN=[N+]=[N-] | 0.103 |
| CC(C)C(CO)N1C(=O)[C@@H]2[C@H]3C(=O)OCC=C[C@H]3OC23C=CCN(CCN2CCOCC2)C(=O)[C@@H]13 (stereo not given in full) | -0.166 |
| CN1C(=O)C2C=CC(C(O)c3cccc4ccccc34)N(NC(=O)OC(C)(C)C)C2C1=O (stereo not given) | 0.194 |
| COCCOC(=O)N1C(=O)[C@@]2(c3cc(C#Cc4ccc(OC)cc4)ccc31)[C@H](C(=O)N1CCc3cc(OC)c(OC)cc3C1)[C@H]1C(=O)O[C@H](c3ccccc3)[C@H](c3ccccc3)N1[C@@H]2c1ccc(OCCO)cc1 | -0.0567 |
| CCOC(=O)C1=CC[C@@H](c2ccccc2)N(S(=O)(=O)c2ccc(C)cc2)[C@H]1C=C(C)C | 0.119 |
| C[N+](C)(C)CCCC[C@@H]1NC(=O)[C@H]2C[C@@H](C(=O)NCCCCCCN)[C@@H](c3cccc(OCCO)c3)N2C1=O | 0.0852 |
| COC(=O)C(CC#Cc1ccc2c(c1)[C@]1(C(=O)N2)[C@H](c2ccc(O)cc2)N2[C@H](c3ccccc3)[C@H](c3ccccc3)OC(=O)[C@H]2[C@@H]1C(N)=O)C(=O)OC | -0.168 |
| CCOc1cc(C(O)C2C=CC3C(=O)NC(=O)C3N2Nc2ccccn2)ccc1O (stereo not given) | -0.0094 |
| C[N+](C)(C)CCCCCCNC(=O)[C@@H]1C[C@@H]2C(=O)NCC(=O)N2[C@@H]1c1cccc(OCCO)c1 | -0.125 |

| Compound | composite z-score |
| --- | --- |
| O=C1c2ccccc2C(=O)C2CC([C@H]3Oc4ccccc4S(=O)(=O)N4CCC[C@@H]34)=CCC12 (stereo not given in full) | -0.176 |
| CCCc1cc2c(n1Cc1ccc(OC)cc1)C(C)C1CN(C(=O)c3ccccc3)C(C)(C(=O)OC)C21 (stereo not given) | 0.354 |
| CC(=O)NCCCC[C@@H]1NC(=O)[C@@H]2C[C@H](C(=O)NCCCC[N+](C)(C)C)[C@H](c3cccc(OCCO)c3)N2C1=O | -0.126 |
| [N-]=[N+]=Nc1ccccc1[C@@H]1OC(c2ccc(OCCCO)cc2)=N[C@]1(CCS(=O)(=O)c1ccccc1)C(=O)NCc1ccccc1 | 0.294 |
| CN(C)CCCC[C@@H]1NC(=O)[C@H]2C[C@@H](C(=O)NCCCCCCNC(=O)CS)[C@@H](c3ccc(O)cc3)N2C1=O | -0.116 |
| COC(=O)[C@@]1(Cc2ccc(OC)cc2)[C@H]2c3cc(C(=O)N4CCCC4)n(Cc4ccc(C)o4)c3C[C@H]2CN1C(=O)c1ccccc1 | 0.218 |
| O=C1N(Cc2ccccc2)c2ccccc2[C@H]2OC(c3ccc(OCCCO)cc3)=N[C@@]12CCS(=O)(=O)c1ccccc1 | 0.11 |
| COCCCNC(=O)[C@]1(Cc2ccccc2)N=C(c2ccc(OCCCO)cc2)O[C@@H]1c1ccccc1N=[N+]=[N-] | 0.12 |
| CCCCC(=C=CC[C@H](O)c1cccc(OCCO)c1)C[C@H](O)COCc1ccccc1 | -0.112 |
| COC(=O)c1ccc(OC)c(/C=C\CC(CCc2ccccc2)OC(=O)c2ccncc2)c1 (stereo not given) | -0.22 |
| COc1ccc([Si](C)(C)[C@H]2[C@H](CC(=O)N3CCC[C@H]3CO)O[C@@]3(C(=O)N(Cc4ccc(N5C(=O)c6cccc7cccc5c67)cc4)c4ccccc43)[C@@H]2C)cc1 | -0.071 |
| COc1cc(NN2C(C(O)c3ccc(I)cc3)C=CC3C(=O)N(C)C(=O)C32)cc(OC)c1OC (stereo not given) | -0.0207 |
| C=CCC(OC(C)=O)[C@@H]1[C@@H](N(Cc2ccc(-c3ccccc3)cc2)C(=O)c2cccc3ccccc23)c2cc(OCCCO)ccc2N1C(=O)c1ccc2ccccc2n1 (stereo not given in full) | -0.102 |
| C=CCC(OC(C)=O)[C@@H]1[C@@H](N(Cc2cccc3ccccc23)C(=O)Cc2ccc(F)cc2)c2cc(OCCCO)ccc2N1C(=O)Cc1ccc(OC)cc1 (stereo not given in full) | -0.116 |
| O=C1O[C@H](c2ccccc2)[C@H](c2ccccc2)N2[C@H]1[C@@H](C(=O)N1CCN(c3ncccn3)CC1)[C@]1(C(=O)Nc3ccc(C#CCCO)cc31)[C@H]2c1ccccc1OCCO | 0.0002 |
| COC(=O)[C@@]1(Cc2ccccc2)[C@H]2c3cc(C(=O)N4CCCC4)n(CCO)c3C[C@H]2CN1C(=O)c1ccccc1 | 0.759 |
| COCCCNC(=O)[C@@]1(Cc2ccccc2I)c2ccccc2C(=O)N(Cc2ccccc2Cl)[C@H]1c1ccc(CO)cc1 | -0.0686 |
